What all share (assay): DAPPL (digital affinity profiling via proximity ligation, sequencing); 10 mM Tris-HCl pH 7.5, 50 mM NaCl, 1 mM DTT, 4% glycerol, room temperature, 30 min; GST-TFs on glutathione beads, 16-mer random dsDNA library, 0.1% formaldehyde crosslink after washing; high values mean tight binding
Common to all, as to conditions: protein: recombinant; tags: N-terminal GST; dsDNA, one strand shown

For one assay, the target named is T1, GABPA (Homo sapiens, UniProt Q06546 1-454).
T1 sequence: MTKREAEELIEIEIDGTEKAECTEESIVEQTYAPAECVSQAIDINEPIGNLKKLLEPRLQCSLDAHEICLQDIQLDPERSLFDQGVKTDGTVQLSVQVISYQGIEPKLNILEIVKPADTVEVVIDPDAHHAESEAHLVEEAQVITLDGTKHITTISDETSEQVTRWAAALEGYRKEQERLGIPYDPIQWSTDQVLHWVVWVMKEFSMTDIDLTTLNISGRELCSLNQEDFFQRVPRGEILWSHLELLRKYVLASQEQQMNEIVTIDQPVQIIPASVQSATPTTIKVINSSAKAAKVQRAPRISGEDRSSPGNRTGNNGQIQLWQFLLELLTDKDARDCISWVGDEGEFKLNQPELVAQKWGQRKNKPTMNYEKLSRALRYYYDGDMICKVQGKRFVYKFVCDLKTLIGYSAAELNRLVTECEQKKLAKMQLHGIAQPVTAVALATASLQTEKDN
An outline of the steps:
(§1)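 Beads coated with glutathione captured GST-fused human transcription factors that had been expressed in yeast, and the factors were then given DNA barcodes and pooled with a tag-only sample. The pools were incubated with 200 nmole of a random double-stranded 16-mer DNA library in Tris/NaCl/DTT/glycerol buffer for 30 min at room temperature, washed, crosslinked with 0.1% formaldehyde and proximity-ligated with BsaI/T4 ligase at 37 °C for 1 h. PCR amplification and Illumina NextSeq500 sequencing came last. Binding signal is each hexamer's read frequency for a factor divided by its frequency for the tag-only sample.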

Another assay concerns the target ELF1 (Homo sapiens, UniProt P32519 1-619). In a few lines:
as §1

The target in the next assay is T2, EHF (Homo sapiens, UniProt Q9NZC4 1-300).
T2 sequence: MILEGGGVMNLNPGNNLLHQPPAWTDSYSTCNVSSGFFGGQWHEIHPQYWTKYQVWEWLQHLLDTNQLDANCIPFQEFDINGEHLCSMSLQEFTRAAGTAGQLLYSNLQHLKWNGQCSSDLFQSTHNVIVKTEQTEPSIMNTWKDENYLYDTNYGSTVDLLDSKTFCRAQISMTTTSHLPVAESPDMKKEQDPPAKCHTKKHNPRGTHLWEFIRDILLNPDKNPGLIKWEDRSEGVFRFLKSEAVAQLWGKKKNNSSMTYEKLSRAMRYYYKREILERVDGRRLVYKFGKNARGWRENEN
An outline of the steps: as §1

In a further assay the target is SPI1 (Homo sapiens, UniProt P17947 1-270). In a few lines:
as §1

The target of another assay is SPIB (Homo sapiens, UniProt Q01892 1-262). An outline of the steps: as §1
Chain of SPIB (Q01892 whole entry): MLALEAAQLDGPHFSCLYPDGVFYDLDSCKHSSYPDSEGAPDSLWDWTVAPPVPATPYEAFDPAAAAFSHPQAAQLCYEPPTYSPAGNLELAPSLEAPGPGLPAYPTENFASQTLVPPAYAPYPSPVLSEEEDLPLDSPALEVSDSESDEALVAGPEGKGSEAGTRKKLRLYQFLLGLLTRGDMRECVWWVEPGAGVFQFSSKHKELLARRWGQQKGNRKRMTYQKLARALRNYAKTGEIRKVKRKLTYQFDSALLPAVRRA
For a further assay, the target named is ETV5 (Homo sapiens, UniProt P41161 1-510). An outline of the steps: as §1
Chain of ETV5 (P41161 whole entry): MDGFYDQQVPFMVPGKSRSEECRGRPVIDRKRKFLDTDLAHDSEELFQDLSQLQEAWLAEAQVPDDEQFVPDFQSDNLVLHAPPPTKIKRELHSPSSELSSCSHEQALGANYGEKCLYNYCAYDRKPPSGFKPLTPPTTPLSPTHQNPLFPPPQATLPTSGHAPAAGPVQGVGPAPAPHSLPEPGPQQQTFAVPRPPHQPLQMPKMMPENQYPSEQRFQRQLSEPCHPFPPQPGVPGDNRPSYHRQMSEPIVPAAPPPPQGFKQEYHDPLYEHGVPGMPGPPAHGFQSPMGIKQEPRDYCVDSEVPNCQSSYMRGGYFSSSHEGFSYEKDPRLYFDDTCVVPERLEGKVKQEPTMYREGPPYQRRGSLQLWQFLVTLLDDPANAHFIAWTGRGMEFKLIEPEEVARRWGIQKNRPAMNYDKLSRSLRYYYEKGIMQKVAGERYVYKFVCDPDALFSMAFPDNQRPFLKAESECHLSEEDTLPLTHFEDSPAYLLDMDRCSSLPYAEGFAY
A further assay concerns the target T3, ELK4 (Homo sapiens, UniProt P28324-2 1-405).
T3 sequence: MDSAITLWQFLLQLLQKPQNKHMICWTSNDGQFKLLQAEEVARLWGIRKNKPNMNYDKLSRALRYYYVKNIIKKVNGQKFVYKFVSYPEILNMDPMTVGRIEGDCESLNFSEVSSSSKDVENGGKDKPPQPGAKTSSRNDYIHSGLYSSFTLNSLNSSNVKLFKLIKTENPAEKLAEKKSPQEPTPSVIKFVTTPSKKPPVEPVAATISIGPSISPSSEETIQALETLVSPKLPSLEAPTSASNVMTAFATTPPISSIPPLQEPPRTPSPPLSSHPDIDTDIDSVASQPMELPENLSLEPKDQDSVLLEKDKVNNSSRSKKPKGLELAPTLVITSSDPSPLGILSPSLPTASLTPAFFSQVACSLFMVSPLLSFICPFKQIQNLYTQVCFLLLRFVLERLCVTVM
In a few lines: as §1

The target in a further assay is ETV1 (Homo sapiens, UniProt P50549 1-477). In a few lines:
as §1

For the next assay, the target named is T4, ERF (Homo sapiens, UniProt P50548 1-548).
T4 sequence: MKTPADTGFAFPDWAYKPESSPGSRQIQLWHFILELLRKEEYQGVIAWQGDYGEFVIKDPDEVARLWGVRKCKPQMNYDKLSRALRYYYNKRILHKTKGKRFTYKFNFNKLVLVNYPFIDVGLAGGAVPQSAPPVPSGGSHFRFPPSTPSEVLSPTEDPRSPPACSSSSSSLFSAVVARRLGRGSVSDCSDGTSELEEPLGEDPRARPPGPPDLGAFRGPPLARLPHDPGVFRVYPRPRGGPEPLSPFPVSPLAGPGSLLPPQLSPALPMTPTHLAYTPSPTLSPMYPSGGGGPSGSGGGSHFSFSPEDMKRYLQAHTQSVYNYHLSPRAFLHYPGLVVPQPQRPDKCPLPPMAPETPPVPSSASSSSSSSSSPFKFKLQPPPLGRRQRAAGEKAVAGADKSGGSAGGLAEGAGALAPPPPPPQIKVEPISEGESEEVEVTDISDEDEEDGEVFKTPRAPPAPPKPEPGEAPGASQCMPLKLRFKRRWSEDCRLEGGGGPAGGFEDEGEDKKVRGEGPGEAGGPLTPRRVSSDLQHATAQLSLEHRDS
In a few lines: as §1

The next assay has as its target T5, ETV3L (Homo sapiens, UniProt Q6ZN32 1-361).
T5 sequence: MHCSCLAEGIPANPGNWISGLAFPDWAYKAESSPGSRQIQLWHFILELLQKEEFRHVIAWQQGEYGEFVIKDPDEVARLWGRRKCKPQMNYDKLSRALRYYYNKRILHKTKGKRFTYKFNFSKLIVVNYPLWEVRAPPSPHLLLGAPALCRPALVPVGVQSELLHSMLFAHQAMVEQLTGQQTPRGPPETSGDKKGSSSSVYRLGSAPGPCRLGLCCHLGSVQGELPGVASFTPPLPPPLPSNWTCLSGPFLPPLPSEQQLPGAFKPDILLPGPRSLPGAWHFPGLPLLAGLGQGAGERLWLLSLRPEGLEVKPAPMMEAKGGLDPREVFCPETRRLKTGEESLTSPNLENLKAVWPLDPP
In a few lines:
as §1

In another assay the target is T6, SPDEF (Homo sapiens, UniProt O95238 1-335).
T6 sequence: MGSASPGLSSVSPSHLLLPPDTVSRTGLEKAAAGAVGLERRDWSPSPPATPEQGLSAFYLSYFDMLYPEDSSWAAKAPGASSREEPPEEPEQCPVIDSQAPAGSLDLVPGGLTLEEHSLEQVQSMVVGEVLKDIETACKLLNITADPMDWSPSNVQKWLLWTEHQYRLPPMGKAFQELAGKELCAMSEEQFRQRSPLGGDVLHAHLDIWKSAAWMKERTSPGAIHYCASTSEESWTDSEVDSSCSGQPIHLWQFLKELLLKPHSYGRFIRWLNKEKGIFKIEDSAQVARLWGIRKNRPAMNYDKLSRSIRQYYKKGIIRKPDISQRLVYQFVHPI
In a few lines:
as §1

A further assay has as its target T7, ETV3 (Homo sapiens, UniProt P41162-2 1-143).
T7 sequence: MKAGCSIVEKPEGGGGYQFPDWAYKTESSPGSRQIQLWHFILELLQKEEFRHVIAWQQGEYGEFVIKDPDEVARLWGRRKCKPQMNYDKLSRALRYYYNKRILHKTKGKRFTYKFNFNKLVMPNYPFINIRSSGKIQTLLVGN
In a few lines: as §1

For another assay, the target named is ETV6 (Homo sapiens, UniProt P41212 1-452). In a few lines: as §1
Chain of ETV6 (P41212 whole entry): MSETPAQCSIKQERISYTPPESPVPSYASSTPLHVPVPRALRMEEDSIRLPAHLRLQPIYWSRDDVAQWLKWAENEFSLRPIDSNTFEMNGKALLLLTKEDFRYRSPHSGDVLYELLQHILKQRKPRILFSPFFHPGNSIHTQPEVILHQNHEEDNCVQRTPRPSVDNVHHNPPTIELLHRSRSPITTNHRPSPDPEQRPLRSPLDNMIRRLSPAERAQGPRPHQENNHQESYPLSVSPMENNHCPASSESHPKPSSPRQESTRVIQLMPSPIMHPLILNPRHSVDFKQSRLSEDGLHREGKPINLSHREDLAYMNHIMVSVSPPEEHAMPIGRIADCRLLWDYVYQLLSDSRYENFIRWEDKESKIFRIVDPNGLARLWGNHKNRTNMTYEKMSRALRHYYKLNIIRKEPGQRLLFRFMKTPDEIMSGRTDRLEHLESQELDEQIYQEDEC
In the next assay the target is T8, ELK1 (Homo sapiens, UniProt P19419 1-428).
T8 sequence: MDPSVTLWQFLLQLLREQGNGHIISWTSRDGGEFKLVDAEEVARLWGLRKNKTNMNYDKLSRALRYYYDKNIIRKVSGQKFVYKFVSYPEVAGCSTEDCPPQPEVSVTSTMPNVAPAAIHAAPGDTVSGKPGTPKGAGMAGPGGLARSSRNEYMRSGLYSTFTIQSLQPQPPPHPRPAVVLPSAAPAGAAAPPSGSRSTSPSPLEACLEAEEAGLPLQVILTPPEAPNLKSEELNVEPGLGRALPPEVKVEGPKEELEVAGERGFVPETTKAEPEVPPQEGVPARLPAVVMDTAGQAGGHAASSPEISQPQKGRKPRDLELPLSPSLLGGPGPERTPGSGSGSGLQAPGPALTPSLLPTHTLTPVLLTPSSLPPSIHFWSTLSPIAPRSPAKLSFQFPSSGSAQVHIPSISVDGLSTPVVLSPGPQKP
In a few lines:
as §1

For a further assay, the target named is T9, FEV (Homo sapiens, UniProt Q99581 1-238).
T9 sequence: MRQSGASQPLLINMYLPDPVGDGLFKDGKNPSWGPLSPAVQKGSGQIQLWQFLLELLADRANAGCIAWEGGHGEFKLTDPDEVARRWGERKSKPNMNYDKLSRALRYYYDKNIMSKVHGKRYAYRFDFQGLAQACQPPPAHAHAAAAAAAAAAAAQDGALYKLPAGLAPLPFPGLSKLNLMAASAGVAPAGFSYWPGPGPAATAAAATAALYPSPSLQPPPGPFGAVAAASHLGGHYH
In a few lines:
as §1

In a further assay the target is ELF4 (Homo sapiens, UniProt Q99607 1-663). In a few lines: as §1
Chain of ELF4 (Q99607 whole entry): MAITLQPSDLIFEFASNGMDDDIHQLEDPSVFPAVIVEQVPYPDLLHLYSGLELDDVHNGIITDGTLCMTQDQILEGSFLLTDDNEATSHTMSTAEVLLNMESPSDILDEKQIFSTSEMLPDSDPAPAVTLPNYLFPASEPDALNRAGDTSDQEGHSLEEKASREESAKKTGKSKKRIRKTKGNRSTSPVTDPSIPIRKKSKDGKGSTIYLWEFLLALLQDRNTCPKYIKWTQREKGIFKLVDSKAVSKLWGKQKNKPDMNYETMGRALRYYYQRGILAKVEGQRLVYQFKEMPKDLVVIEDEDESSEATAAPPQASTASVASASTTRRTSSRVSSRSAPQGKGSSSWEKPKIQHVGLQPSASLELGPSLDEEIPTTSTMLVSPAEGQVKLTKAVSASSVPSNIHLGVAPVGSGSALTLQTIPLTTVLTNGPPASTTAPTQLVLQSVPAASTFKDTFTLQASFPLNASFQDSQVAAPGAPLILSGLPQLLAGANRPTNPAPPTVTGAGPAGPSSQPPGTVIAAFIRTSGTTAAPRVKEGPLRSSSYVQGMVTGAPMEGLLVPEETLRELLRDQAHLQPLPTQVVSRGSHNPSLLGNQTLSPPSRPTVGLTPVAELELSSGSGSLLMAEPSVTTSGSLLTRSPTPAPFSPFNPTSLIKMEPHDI
The next assay addresses T10, ETV7 (Homo sapiens, UniProt Q9Y603 1-341).
T10 sequence: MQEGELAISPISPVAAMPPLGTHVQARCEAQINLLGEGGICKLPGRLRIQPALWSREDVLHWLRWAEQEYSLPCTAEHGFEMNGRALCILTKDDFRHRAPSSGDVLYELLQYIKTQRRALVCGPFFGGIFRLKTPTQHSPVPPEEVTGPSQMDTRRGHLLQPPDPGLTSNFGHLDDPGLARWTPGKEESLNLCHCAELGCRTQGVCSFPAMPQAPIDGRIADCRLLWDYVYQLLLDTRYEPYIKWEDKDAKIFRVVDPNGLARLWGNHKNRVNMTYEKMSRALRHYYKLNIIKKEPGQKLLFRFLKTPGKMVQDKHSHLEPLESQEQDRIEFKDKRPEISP
An outline of the steps:
as §1

Chain of ETV1 (P50549 whole entry): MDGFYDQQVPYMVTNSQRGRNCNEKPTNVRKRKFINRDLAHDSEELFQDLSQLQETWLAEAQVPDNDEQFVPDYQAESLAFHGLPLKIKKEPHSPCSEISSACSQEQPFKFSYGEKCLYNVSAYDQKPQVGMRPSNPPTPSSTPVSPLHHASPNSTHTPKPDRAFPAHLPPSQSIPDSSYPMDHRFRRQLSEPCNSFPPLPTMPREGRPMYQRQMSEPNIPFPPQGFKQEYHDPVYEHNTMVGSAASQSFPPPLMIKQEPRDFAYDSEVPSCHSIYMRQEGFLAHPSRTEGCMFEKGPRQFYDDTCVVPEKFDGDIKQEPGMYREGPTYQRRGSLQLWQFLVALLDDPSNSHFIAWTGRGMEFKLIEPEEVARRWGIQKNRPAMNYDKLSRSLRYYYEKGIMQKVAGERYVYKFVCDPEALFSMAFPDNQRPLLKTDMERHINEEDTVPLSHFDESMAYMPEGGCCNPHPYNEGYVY
Chain of ELF1 (P32519 whole entry): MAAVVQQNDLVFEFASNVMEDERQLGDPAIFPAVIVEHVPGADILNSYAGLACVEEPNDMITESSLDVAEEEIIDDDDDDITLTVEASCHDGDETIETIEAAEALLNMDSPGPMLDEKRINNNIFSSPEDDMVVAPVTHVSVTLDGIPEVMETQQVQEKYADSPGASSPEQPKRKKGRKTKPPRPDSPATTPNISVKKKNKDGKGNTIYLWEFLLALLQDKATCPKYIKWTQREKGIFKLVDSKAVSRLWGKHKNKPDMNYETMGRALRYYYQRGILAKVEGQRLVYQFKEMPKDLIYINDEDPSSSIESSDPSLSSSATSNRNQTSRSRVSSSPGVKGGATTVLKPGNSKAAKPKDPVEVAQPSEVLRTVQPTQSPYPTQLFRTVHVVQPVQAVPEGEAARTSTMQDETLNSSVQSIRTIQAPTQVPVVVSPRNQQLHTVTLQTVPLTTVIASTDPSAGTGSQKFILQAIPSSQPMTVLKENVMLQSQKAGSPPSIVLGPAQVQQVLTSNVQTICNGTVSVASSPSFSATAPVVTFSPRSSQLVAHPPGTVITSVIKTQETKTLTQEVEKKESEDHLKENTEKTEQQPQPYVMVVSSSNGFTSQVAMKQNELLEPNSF

For CGTCCA, the binding signal is 1.04 fold enrichment (6-mer frequency, TF over GST control) with GABPA; 1.05 fold enrichment (6-mer frequency, TF over GST control) with ELF1; 1.02 fold enrichment (6-mer frequency, TF over GST control) with EHF; 1.03 fold enrichment (6-mer frequency, TF over GST control) with SPI1; 1 fold enrichment (6-mer frequency, TF over GST control) with SPIB; 1.02 fold enrichment (6-mer frequency, TF over GST control) with ETV5. For the same sequence, the binding signal was 1 fold enrichment (6-mer frequency, TF over GST control) in the assay with ELK4; 1.08 fold enrichment (6-mer frequency, TF over GST control) with ETV1; 1.02 fold enrichment (6-mer frequency, TF over GST control) in the assay with ERF; 1.13 fold enrichment (6-mer frequency, TF over GST control) in the assay with ETV3L; 1.07 fold enrichment (6-mer frequency, TF over GST control) in the assay with SPDEF; 1.03 fold enrichment (6-mer frequency, TF over GST control) with ETV3. In the assay with ETV6, the binding signal was 1.04 fold enrichment (6-mer frequency, TF over GST control).

As for CAATGG, the binding signal in the assay with ELK1 was 1.03 fold enrichment (6-mer frequency, TF over GST control); in the assay with GABPA, 1.09 fold enrichment (6-mer frequency, TF over GST control); with ELF1, 1.03 fold enrichment (6-mer frequency, TF over GST control); with SPI1, 1.04 fold enrichment (6-mer frequency, TF over GST control); with SPIB it was 1.03 fold enrichment (6-mer frequency, TF over GST control); in the assay with FEV, 1.04 fold enrichment (6-mer frequency, TF over GST control). Further, the binding signal in the assay with ETV5 was 1.03 fold enrichment (6-mer frequency, TF over GST control); with ELF4 it was 1.02 fold enrichment (6-mer frequency, TF over GST control); with ETV1, 1.1 fold enrichment (6-mer frequency, TF over GST control); with ERF it was 1.03 fold enrichment (6-mer frequency, TF over GST control); with ETV7, 1.12 fold enrichment (6-mer frequency, TF over GST control); in the assay with ETV3, 1.03 fold enrichment (6-mer frequency, TF over GST control). Also, in the assay with ETV6, the binding signal was 1.04 fold enrichment (6-mer frequency, TF over GST control).

The values above are taken from publication PMC7862700, “An all-to-all approach to the identification of sequence-specific readers for epigenetic DNA modifications on cytosine”.
